Compounds without any hit were thinned out: in the full panel of roughly 79,000, 15% have a hit. Unmarked numbers belong to inactive results. Calls of active or inactive are those of the source. Cut-off read from the data, not from the text of the source: active = growth inhibition above about 70%; inactive = the rest.
Test: NCI Yeast Anticancer Drug Screen. Data for the rad18 strain (AID 177)
Details: S. cerevisiae rad18 mutant growth inhibition, hits give high values
Protocol: Growth inhibition of yeast strains with defined genetic alterations is measured as a screen for potential anti-cancer activity. Selected strains with alterations in DNA damage repair or cell cycle control were exposed to compounds and growth inhibition was measured relative to vehicle treated controls. The strain used in this assay is rad18

Structure (SMILES)	growth inhibition (at 1.2 µM)	growth inhibition (at 3.7 µM)	growth inhibition (at 11.0 µM)	growth inhibition (at 33.0 µM)	growth inhibition (at 100.0 µM)
COc1cccc(/C=C2\S/C(=N/Nc3nc(-c4ccc([N+](=O)[O-])cc4)cs3)NC2=O)c1O	10%	25%	72% (active)	93% (active)	92% (active)
CCCCCCCC/C=C\CCCCCCCCN	-1%	7%	-13%	97% (active)	97% (active)
CC1CCC(C2=CSC3CCCCC3N2)CC1 (stereo not given)	-5%	-6%	-6%	3%	45%
Cc1c(C(=O)/C=C/c2ccccc2[N+](=O)[O-])[n+](=O)c2ccccc2n1[O-]	84% (active)	90% (active)	92% (active)	92% (active)	93% (active)
c1ccc([P+](CCN2Cc3ccccc3C2)(c2ccccc2)c2ccccc2)cc1	49%	71% (active)	58%	74% (active)	96% (active)
CCOC(=O)/C(=C/c1cccc(Cl)c1)N(CC)CC	13%	14%	17%	35%	95% (active)
CCOP(=O)(OCC)/C(C#N)=C\c1cccc2ccccc12	15%	21%	47%	95% (active)	98% (active)
CCCCCCCCCCCCOCCOCCOCC(N)=O	-18%	-31%	-18%	97% (active)	95% (active)
